Data reported in the supplement of paper PMC8728848.
The full list was thinned out, with the strongest signals kept by preference.

What was measured:
Test in all cases: glycan array binding signal (z-score within array); higher = stronger binding
Settings in all cases: glycan notation: IUPAC condensed, linker removed
[1] = target: Gal(b1-4)GlcNAc(b1-3)Gal(b1-4)GlcNAc(b1-3)Gal(b1-4)GlcNAc(b1-3)Gal(b1-4)GlcNAc(b1-2)[Gal(b1-4)GlcNAc(b1-3)Gal(b1-4)GlcNAc(b1-3)Gal(b1-4)GlcNAc(b1-3)Gal(b1-4)GlcNAc(b1-6)]Man(a1-6)[Gal(b1-4)GlcNAc(b1-3)Gal(b1-4)GlcNAc(b1-3)Gal(b1-4)GlcNAc(b1-3)Gal(b1-4)GlcNAc(b1-2)Man(a1-3)]Man(b1-4)GlcNAc(b1-4)[Fuc(a1-6)]GlcNAc
How it was run: (§1)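 Glycan array data were curated from 3228 arrays in the Consortium for Functional Glycomics database and kept only where the protein sequence was available. Glycan names were converted to IUPAC-condensed notation, and columns mapping to the same glycan were averaged. The binding signal is a within-array Z-score, averaged across arrays of the same protein sequence at different concentrations or buffers and across linkers. Negative Z-scores can be read as non-binding.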

[2] = target: Gal(b1-4)GlcNAc(b1-3)Gal(b1-4)GlcNAc(b1-3)Gal(b1-4)GlcNAc(b1-3)Gal(b1-4)GlcNAc(b1-3)Gal(b1-4)GlcNAc(b1-2)Man(a1-3)[Gal(b1-4)GlcNAc(b1-3)Gal(b1-4)GlcNAc(b1-3)Gal(b1-4)GlcNAc(b1-3)Gal(b1-4)GlcNAc(b1-3)Gal(b1-4)GlcNAc(b1-2)Man(a1-6)]Man(b1-4)GlcNAc(b1-4)GlcNAc
How it was run: as §1

[3] = target: Gal(b1-4)GlcNAc(b1-3)Gal(b1-4)GlcNAc(b1-3)Gal(b1-4)GlcNAc(b1-3)Gal(b1-4)GlcNAc(b1-3)Gal(b1-4)GlcNAc(b1-2)Man(a1-3)[Gal(b1-4)GlcNAc(b1-3)Gal(b1-4)GlcNAc(b1-3)Gal(b1-4)GlcNAc(b1-3)Gal(b1-4)GlcNAc(b1-3)Gal(b1-4)GlcNAc(b1-2)Man(a1-6)]Man(b1-4)GlcNAc(b1-4)[Fuc(a1-6)]GlcNAc
How it was run: as §1

[4] = target: Gal(b1-4)GlcNAc(b1-3)Gal(b1-4)GlcNAc(b1-3)Gal(b1-4)GlcNAc(b1-3)Gal(b1-4)GlcNAc(b1-3)Gal(b1-4)GlcNAc(b1-3)Gal(b1-4)GlcNAc(b1-2)Man(a1-3)[Gal(b1-4)GlcNAc(b1-3)Gal(b1-4)GlcNAc(b1-3)Gal(b1-4)GlcNAc(b1-3)Gal(b1-4)GlcNAc(b1-3)Gal(b1-4)GlcNAc(b1-3)Gal(b1-4)GlcNAc(b1-2)Man(a1-6)]Man(b1-4)GlcNAc(b1-4)GlcNAc
How it was run: as §1

[5] = target: Gal(b1-4)GlcNAc(b1-3)Gal(b1-4)GlcNAc(b1-3)[Gal(b1-4)GlcNAc(b1-3)Gal(b1-4)GlcNAc(b1-6)]GalNAc
How it was run: as §1

[6] = target: Gal(b1-4)GlcNAc(b1-6)GalNAc
How it was run: as §1

[7] = target: Gal3S(b1-4)Glc6S
How it was run: as §1

[8] = target: Gal3S(b1-4)[Fuc(a1-3)]Glc6S
How it was run: as §1

[9] = target: Gal6S(b1-4)Glc
How it was run: as §1

[10] = target: GalNAc(b1-4)GlcNAc(b1-2)Man(a1-3)[GalNAc(b1-4)GlcNAc(b1-2)Man(a1-6)]Man(b1-4)GlcNAc(b1-4)GlcNAc
How it was run: as §1

[11] = target: GlcNAc(b1-3)Gal(b1-4)GlcNAc
How it was run: as §1

[12] = target: GlcNAc(b1-3)Gal(b1-4)GlcNAc(b1-3)Gal(b1-4)GlcNAc
How it was run: as §1

[13] = target: GlcNAc(b1-3)Gal(b1-4)GlcNAc(b1-3)Gal(b1-4)GlcNAc(b1-3)Gal(b1-4)GlcNAc(b1-3)Gal(b1-4)GlcNAc(b1-2)Man(a1-3)[GlcNAc(b1-3)Gal(b1-4)GlcNAc(b1-3)Gal(b1-4)GlcNAc(b1-3)Gal(b1-4)GlcNAc(b1-3)Gal(b1-4)GlcNAc(b1-2)Man(a1-6)]Man(b1-4)GlcNAc(b1-4)[Fuc(a1-6)]GlcNAc
How it was run: as §1

[14] = target: GlcNAc(b1-3)Gal(b1-4)GlcNAc(b1-3)Gal(b1-4)GlcNAc(b1-3)GalNAc
How it was run: as §1

[15] = target: GlcNAc(b1-4)GlcNAc(b1-4)GlcNAc(b1-4)GlcNAc(b1-4)GlcNAc
How it was run: as §1

[16] = target: Man(a1-6)Man
How it was run: as §1

[17] = target: Neu5Ac(a2-3)Gal(b1-3)GlcNAc(b1-2)Man(a1-3)[Neu5Ac(a2-3)Gal(b1-3)GlcNAc(b1-2)Man(a1-6)]Man(b1-4)GlcNAc(b1-4)GlcNAc
How it was run: as §1

[18] = target: Neu5Ac(a2-3)Gal(b1-4)GlcNAc
How it was run: as §1

[19] = target: Neu5Ac(a2-3)Gal(b1-4)GlcNAc(b1-3)Gal(b1-4)[Fuc(a1-3)]GlcNAc
How it was run: as §1

[20] = target: Neu5Ac(a2-3)Gal(b1-4)GlcNAc(b1-3)GalNAc
How it was run: as §1

[21] = target: Neu5Ac(a2-6)Gal
How it was run: as §1

[22] = target: Neu5Ac(a2-6)Gal(b1-4)GlcNAc(b1-2)Man
How it was run: as §1

[23] = target: Neu5Ac(a2-6)Gal(b1-4)GlcNAc(b1-2)[Neu5Ac(a2-6)Gal(b1-4)GlcNAc(b1-4)]Man(a1-3)[GlcNAc(b1-4)][Neu5Ac(a2-6)Gal(b1-4)GlcNAc(b1-2)[Neu5Ac(a2-6)Gal(b1-4)GlcNAc(b1-6)]Man(a1-6)]Man(b1-4)GlcNAc(b1-4)GlcNAc
How it was run: as §1

[24] = target: Neu5Ac(a2-6)GlcNAc(b1-4)GlcNAc(b1-4)GlcNAc
How it was run: as §1

[25] = target: Neu5Ac(a2-8)Neu5Ac(a2-3)Gal(b1-3)GalNAc(b1-4)[Neu5Ac(a2-3)]Gal(b1-4)Glc
How it was run: as §1

[26] = target: Neu5Ac(a2-8)Neu5Ac(a2-8)Neu5Ac(a2-3)[Gal(b1-3)GalNAc(b1-4)]Gal(b1-4)Glc
How it was run: as §1

[27] = target: Neu5Gc(a2-3)Gal(b1-3)[Fuc(a1-4)]GlcNAc
How it was run: as §1

B1: Gal 8 (Mus musculus), Q9JL15 (protein)
chain: MGGSHHHHHHGMASMLSLNNLQNIIYNPIIPYVGTITEQLKPGSLIVIRGHVPKDSERFQVDFQLGNSLKPRADVAFHFNPRFKRSSCIVCNTLTQEKWGWEEITYDMPFRKEKSFEIVFMVLKNKFQVAVNGRHVLLYAHRISPEQIDTVGIYGKVNIHSIGFRFSSASALPHTLGDLQSMETSALGLTQINRENIQKPGKLQLSLPFEARLNASMGPGRTVVIKGEVNTNARSFNVDLVAGKTRDIALHLNPRLNVKAFVRNSFLQDAWGEEERNITCFPFSSGMYFEMIIYCDVREFKVAINGVHSLEYKHRFKDLSSIDTLSVDGDIRLLDVRSW
For B1, the “glycan array binding signal (z-score)” value [1] was 2.76, the “glycan array binding signal (z-score)” value [2] was 3.48 and the “glycan array binding signal (z-score)” value [3] was 3.61. For the same binder, the “glycan array binding signal (z-score)” value [4] was 3.5, the “glycan array binding signal (z-score)” value [5] was -0.063 and the “glycan array binding signal (z-score)” value [6] was -0.214. The “glycan array binding signal (z-score)” value [7] was 0.566, the “glycan array binding signal (z-score)” value [8] was -0.498 and the “glycan array binding signal (z-score)” value [9] was -0.532. The “glycan array binding signal (z-score)” value [10] was -0.195, the “glycan array binding signal (z-score)” value [11] was -0.163 and the “glycan array binding signal (z-score)” value [12] was 1.11. The “glycan array binding signal (z-score)” value [13] was 3.01, the “glycan array binding signal (z-score)” value [14] was 0.651 and the “glycan array binding signal (z-score)” value [15] was -0.54. The “glycan array binding signal (z-score)” value [16] was -0.51, the “glycan array binding signal (z-score)” value [17] was -0.466 and the “glycan array binding signal (z-score)” value [18] was -0.517. For the same binder, the “glycan array binding signal (z-score)” value [19] was -0.215, the “glycan array binding signal (z-score)” value [20] was -0.525 and the “glycan array binding signal (z-score)” value [21] was -0.511. The “glycan array binding signal (z-score)” value [22] was -0.548, the “glycan array binding signal (z-score)” value [23] was -0.602 and the “glycan array binding signal (z-score)” value [24] was -0.545. For the same binder, the “glycan array binding signal (z-score)” value [25] was 0.316, the “glycan array binding signal (z-score)” value [26] was -0.539 and the “glycan array binding signal (z-score)” value [27] was -0.514.
